PubChem BioAssay AID602261 (Sanford-Burnham Center for Chemical Genomics, 2012)
Among all 360,000 compounds or so, about 2,400 (0.67%) were called active.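 The calls were made as follows: active = compounds whose normalised, plate-corrected inhibition of enzyme fluorescence in the single-dose primary screen is 50% or more; inactive = the rest.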 Many of the other results were omitted from the sample, so actives are more common in it than they were.

What follows are molecules tested against Fatty acid synthase (Homo sapiens) (UniProt P49327) (assay: FAS thioesterase domain inhibitors, primary screen, biochemical, fluorescence intensity, uHTS (AID 602261;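 also: 0% = DMSO with enzyme and 100% = substrate without enzyme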)). Settings: recombinant FAS-TE, OMFH fluorogenic substrate, fluorescence endpoint; at 15 µM; active compounds read high.
Fatty acid synthase (Homo sapiens), sequence (P49327 whole entry, looked up, the tested form may be a part): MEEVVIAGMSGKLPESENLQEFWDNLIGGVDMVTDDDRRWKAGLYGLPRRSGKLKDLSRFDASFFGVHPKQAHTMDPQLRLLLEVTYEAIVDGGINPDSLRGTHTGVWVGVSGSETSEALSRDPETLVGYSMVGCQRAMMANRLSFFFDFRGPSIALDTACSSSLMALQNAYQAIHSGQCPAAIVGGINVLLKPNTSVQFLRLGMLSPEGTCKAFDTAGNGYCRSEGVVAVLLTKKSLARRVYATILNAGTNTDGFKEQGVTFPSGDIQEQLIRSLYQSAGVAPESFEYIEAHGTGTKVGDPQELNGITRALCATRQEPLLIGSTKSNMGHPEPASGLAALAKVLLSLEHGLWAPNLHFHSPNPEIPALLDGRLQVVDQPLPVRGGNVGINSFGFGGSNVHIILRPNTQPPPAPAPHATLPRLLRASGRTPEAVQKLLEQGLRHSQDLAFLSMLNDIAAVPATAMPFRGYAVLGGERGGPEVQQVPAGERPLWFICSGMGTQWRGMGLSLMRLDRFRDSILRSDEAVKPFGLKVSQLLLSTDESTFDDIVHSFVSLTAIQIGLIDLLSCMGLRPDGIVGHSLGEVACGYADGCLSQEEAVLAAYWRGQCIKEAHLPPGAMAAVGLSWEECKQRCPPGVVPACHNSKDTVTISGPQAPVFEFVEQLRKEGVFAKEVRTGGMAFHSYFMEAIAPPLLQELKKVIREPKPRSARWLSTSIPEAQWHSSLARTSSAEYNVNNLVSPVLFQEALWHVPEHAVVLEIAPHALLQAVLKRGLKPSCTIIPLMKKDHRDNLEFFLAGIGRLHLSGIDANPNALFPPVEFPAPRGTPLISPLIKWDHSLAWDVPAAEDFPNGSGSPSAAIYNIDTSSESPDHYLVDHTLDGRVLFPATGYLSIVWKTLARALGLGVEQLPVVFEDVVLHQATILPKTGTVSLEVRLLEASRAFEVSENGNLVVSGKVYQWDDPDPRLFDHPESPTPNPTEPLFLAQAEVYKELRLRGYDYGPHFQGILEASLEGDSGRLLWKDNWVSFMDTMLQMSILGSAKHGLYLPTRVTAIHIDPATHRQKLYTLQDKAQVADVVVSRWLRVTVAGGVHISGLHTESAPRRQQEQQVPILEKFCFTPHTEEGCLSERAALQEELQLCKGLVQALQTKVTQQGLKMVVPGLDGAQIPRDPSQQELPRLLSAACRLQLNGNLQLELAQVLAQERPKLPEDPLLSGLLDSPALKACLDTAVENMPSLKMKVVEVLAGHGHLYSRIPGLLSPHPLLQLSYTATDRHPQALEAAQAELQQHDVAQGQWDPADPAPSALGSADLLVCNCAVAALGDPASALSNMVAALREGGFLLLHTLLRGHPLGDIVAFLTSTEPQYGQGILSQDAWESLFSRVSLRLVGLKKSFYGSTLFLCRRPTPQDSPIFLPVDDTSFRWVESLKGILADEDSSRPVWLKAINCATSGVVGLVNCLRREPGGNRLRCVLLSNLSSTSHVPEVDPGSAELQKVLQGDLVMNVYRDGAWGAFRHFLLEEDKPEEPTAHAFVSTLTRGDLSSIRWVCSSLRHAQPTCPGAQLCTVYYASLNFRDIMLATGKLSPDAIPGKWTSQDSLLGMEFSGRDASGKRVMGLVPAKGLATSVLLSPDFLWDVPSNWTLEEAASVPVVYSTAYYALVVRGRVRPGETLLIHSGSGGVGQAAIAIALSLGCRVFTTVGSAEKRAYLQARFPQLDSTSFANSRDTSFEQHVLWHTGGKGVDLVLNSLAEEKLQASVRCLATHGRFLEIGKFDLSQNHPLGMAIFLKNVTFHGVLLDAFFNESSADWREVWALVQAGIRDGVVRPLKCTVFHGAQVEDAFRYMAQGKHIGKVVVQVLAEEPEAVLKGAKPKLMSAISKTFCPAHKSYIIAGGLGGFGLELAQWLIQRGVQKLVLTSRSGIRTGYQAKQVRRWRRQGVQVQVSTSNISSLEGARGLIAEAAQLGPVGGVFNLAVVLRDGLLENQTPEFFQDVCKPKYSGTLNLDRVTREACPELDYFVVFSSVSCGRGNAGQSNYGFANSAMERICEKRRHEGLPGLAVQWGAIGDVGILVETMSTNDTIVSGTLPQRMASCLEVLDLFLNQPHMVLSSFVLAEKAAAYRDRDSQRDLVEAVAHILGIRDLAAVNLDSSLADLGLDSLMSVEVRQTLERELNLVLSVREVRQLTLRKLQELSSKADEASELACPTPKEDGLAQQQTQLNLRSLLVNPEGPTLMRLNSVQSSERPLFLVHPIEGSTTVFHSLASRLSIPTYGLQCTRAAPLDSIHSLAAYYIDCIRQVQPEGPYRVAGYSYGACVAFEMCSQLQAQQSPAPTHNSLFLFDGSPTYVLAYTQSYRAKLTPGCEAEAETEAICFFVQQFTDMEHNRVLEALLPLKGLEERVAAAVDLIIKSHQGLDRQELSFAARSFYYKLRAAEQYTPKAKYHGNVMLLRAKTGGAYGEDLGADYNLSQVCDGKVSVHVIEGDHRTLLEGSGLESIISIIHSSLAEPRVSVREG

inhibition, inactive:
CCOC(=O)c1nn(-c2cccc(C)c2)cc1C(=O)c1ccccc1 17.5%, COc1ccccc1CNC(=O)CCCn1c(=O)c2ccccc2n(CC(=O)NC2CCCC2)c1=O -7.6%, Cc1cc(C(=O)OCC(=O)Nc2ccccc2Cl)c(C)o1 7.5%, COc1ccccc1C(=O)NC(CCSC)C(=O)NNC(=O)c1ccccc1C (centres undefined) -1.2%, O=C(CP(=O)(c1ccccc1)c1ccccc1)N1CCOCC1 -3.5%, CN(C)c1ccc(S(=O)(=O)NCC(=O)NCC2CCCCC2)cc1[N+](=O)[O-] 5.2%, COc1ccc(C2CC(c3cccc(OC)c3)=NN2c2ccc(S(N)(=O)=O)cc2)cc1 (centres undefined) 18.6%, CCOC(=O)c1ccc(-c2ccc3ncnc(N(C)Cc4sccc4C)c3c2)o1 26.5%, O=C(c1ccc(Oc2ccc(Cl)cc2)c([N+](=O)[O-])c1)N1CCCC1 -19.7%, Cc1ccc(CNC(=O)C2CC(c3ccccc3[N+](=O)[O-])=NO2)o1 (centres undefined) -5.1%, Cc1cccc(N2CCC(NCc3c(C(=O)N4CCCCC4)nc4c(C)cccn34)CC2)c1 -1.6%, CCc1ccc(C(=O)OCC(=O)Nc2cccc(S(=O)(=O)NC3=NCCCCC3)c2)cc1 1.8%, CCCCN1C(=O)CCC(C(=O)O)C1c1ccc(OC)cc1 (centres undefined) -7.9%, CCOc1cc(/C=N/NC(=O)OC)ccc1OCCSc1ccc(Cl)cc1 -4.3%, CCOC(=O)N1CCN(Cc2nc3c(c(=O)n(C)c(=O)n3C)n2Cc2ccccc2)CC1 4%, O=C(CCl)N(Cc1cccc([N+](=O)[O-])c1)c1cccc(Cl)c1 15.2%, COc1cc(/C=C(/NC(=O)c2ccccc2)C(=O)Nc2cccc(O)c2)c([N+](=O)[O-])cc1OC -3.8%

inhibition, active:
Cc1ccc(N2C(=O)C3C(c4ccccc4)(C2=O)C3(c2ccccc2)c2ccccc2)cc1 (centres undefined) 80.8%, COc1cc(-c2noc(C3CCCN(S(=O)(=O)c4cccc(Cl)c4)C3)n2)cc(OC)c1OC (centres undefined) 50.7%, CNC(=O)/C(=C\C=C\c1ccccc1)NC(=O)c1ccc([N+](=O)[O-])cc1 88.8%, CCCCCOC(=O)c1ccc(N2C(=O)C3C4C=CC(C4)C3C2=O)cc1 (centres undefined) 83.5%, CC(C)Oc1ccc(Cc2n[nH]c(=S)n2Cc2ccccc2)cc1Cl 57%, O=C(C[C@H]1C[C@H](C(=O)N2CCOCC2)[C@@]2(CCC3CCCC3)c3[nH]c4ccc(Cl)cc4c3CCN2C1=O)NCc1ccco1 88.8%, O=C(COC(=O)c1cc([N+](=O)[O-])ccc1NCc1ccccc1)NC1CCCCC1 60.7%
